# Measurements reported in PubChem BioAssay (NCATS).
# Activity calls are given as the source filed them. Calls come from the whole dose curve.
# What was measured:
# Test in all cases: Confirmatory Screen for Target Class Profiling of Small Molecule Inhibitors of Methyltransferases (AID 1745852); for activity change, negative = inhibition: % is set by controls: 0 for no effect and ±100 for the full control effect
# [1] = target: Catechol O-methyltransferase (Homo sapiens) (UniProt P21964); conditions: MTase-Glo luminescence, SAH detection, recombinant enzyme; measured here: COMT max response; stronger effect = lower value
# Catechol O-methyltransferase (Homo sapiens), sequence (P21964 whole entry, looked up): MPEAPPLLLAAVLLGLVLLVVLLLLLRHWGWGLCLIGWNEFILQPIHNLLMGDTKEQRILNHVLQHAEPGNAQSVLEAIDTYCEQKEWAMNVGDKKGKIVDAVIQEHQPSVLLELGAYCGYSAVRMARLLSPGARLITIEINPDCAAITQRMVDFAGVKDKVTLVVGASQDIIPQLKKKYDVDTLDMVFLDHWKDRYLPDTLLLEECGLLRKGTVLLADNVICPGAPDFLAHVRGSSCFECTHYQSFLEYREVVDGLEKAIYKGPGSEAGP
# [2] = target: Guanidinoacetate N-methyltransferase (Homo sapiens) (UniProt Q14353); conditions: MTase-Glo luminescence, SAH detection, recombinant enzyme; activity change, negative = inhibition: at 57.3 µM (top of the series) unless noted; series mostly up to 57.3 µM
# [3] = target: Nicotinamide N-methyltransferase (Homo sapiens) (UniProt P40261); conditions: MTase-Glo luminescence, SAH detection, recombinant enzyme; measured here: NNMT max response; stronger effect = lower value
# Nicotinamide N-methyltransferase (Homo sapiens), sequence (P40261 whole entry, looked up): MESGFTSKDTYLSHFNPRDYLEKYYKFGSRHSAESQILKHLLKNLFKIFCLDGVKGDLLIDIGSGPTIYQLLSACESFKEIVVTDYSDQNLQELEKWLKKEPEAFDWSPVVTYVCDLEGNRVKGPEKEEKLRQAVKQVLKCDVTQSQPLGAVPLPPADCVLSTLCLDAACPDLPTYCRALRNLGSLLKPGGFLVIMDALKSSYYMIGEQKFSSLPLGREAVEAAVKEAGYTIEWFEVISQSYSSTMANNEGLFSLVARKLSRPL
# [4] = target: Phenylethanolamine N-methyltransferase (Homo sapiens) (UniProt P11086); conditions: MTase-Glo luminescence, SAH detection, recombinant enzyme; measured here: PNMT max response; stronger effect = lower value
# Phenylethanolamine N-methyltransferase (Homo sapiens), sequence (P11086 whole entry, looked up): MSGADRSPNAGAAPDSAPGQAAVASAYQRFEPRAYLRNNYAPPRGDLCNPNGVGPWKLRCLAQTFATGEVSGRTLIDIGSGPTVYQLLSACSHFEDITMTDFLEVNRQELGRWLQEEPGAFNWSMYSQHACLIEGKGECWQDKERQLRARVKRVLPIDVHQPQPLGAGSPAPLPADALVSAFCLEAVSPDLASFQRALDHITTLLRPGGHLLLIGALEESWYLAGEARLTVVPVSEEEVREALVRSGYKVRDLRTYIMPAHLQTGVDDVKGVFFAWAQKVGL
# Potency is the fitted concentration of half-maximal effect.
Compound,activity [1],"activity change, negative = inhibition [2]",activity [3],activity [4],Potency [2]
Cn1cc(CN2CCCC(COc3ccccc3C(=O)N3CCCCC3)C2)c2ccccc21 (stereo not drawn),6.44%,7.22%,4.53%,3.6%,
CC(CNC(=O)CCc1nnc2n(Cc3ccc(F)cc3)c(=O)c3ccccc3n12)c1ccccc1 (stereo not drawn),-6.68%,-2.31%,-44.2%,-0.739%,
O=C(CCc1nnc2n(Cc3ccc(F)cc3)c(=O)c3ccccc3n12)N1CCC(N2CCCCC2)CC1,3.84%,0%,-4.81%,0%,
O=C(NCCc1ccccc1)N1CCn2cccc2C1Cc1ccccc1 (stereo not drawn),0.987%,,-8.34%,-0.866%,inactive
COc1ccc(CCNC(=O)c2ccc3c(=O)nc4c(-c5cccc(F)c5)n[nH]n4c3c2)cc1OC,-16%,,-27.1%,-14.6%,10.8 µM (active)
CCOC(=O)c1ccc(NC(=O)Cn2c(=O)oc3cc(S(=O)(=O)N4CCCC4)ccc32)cc1,-7.51%,-4.51%,-9.52%,-37.8%,
CCCCNC(=O)c1cccc(-c2cc(N3CCN(C)CC3)nc(N)n2)c1,-2.86%,-5.28%,-3.76%,-4.09%,
Cn1c(=O)n(C)c2cc(S(=O)(=O)Nc3ccc(-c4nnc(-c5ccccc5)o4)c(Cl)c3)ccc21,-28.6%,-7.85%,-40.4%,-17.1%,
COc1ccc(-c2nnc3n(CCc4ccccc4)c(=O)c4ccccc4n23)c(OC)c1,-4.93%,-5.05%,-9.89%,-5.15%,
COc1ccc(-c2nnn3c2nc(NCCc2ccc(OC)c(OC)c2)c2ccccc23)cc1,-10.5%,-2.81%,-12.4%,-9.28%,
O=C(CCc1nnc2n(Cc3ccc(Cl)cc3)c(=O)c3ccccc3n12)NCCN1CCCC1,4.15%,1.71%,-12.3%,0%,
c1ccc(Cn2cc(CN3CCN(c4ccncc4)CC3)c(-c3cc4ccccc4o3)n2)cc1,5.39%,12.1%,1.15%,6.65%,
COCc1nc2nc(-c3ccccc3)c(-c3ccc(O)c(F)c3)cc2n1C,-38%,,-53%,-59.9%,39.3 µM (active)
CN(CCCNC(=O)CCc1nnc2n(Cc3ccccc3)c(=O)c3ccccc3n12)Cc1ccccc1,1.61%,0%,-7.26%,-2.41%,
CCCCN1C(=O)c2cc(C(=O)NCc3ccc(OC)cc3OC)nn2CC1(C)C(=O)NC1CCCC1 (stereo not drawn),0.43%,0%,-36.8%,-3.65%,
CC(C)CCn1c(=O)c2ccccc2n2c(CCC(=O)N3CCN(c4ccc(F)cc4)CC3)nnc12,1.78%,0%,-61.2%,-6.79%,
O=C(c1ccc2c(=O)nc3c(-c4ccc(Cl)cc4)n[nH]n3c2c1)N1CCN(Cc2ccccc2)CC1,-8.28%,1.01%,-22.4%,-11.1%,
COC(=O)c1ccc(C)c2c1C1C=CCC1[C@@H](c1ccc(C(=O)O)cc1)N2 (stereo partly drawn),-11.4%,-1.6%,-8.29%,-3.22%,
O=C(c1ccc(Cl)cc1)N1CC2(CCN(CC3CC3)CC2)Cc2ccccc21,-9.09%,-2.34%,-9.37%,-4.04%,

Compound,activity [1],"activity change, negative = inhibition [2]",activity [3],activity [4],Potency [2]
O=C(CC1CCCC1)N1CCC(Nc2cccnc2)C1 (stereo not drawn),-11%,-10.5%,-14.6%,-7.86%,
COc1ncccc1-c1cc2c(ccn2CC2CCN([S+](C)(=O)[O-])CC2)c(N2CCOCC2)n1,-8.55%,1.38%,-94.7%,-10.8%,
CC(C)c1nccn1CCCNc1nc(-c2ccncc2)nc2c1cnn2C,-28.8%,-15.2%,-20.9%,-44.2%,
O=C(NCc1ccc2c(c1)OCO2)c1sc(=S)n2c1[nH]c(=O)c1cc(Cl)ccc12,-44.1%,,-69.1%,-48.4%,30.4 µM (active)
CCN(CC)CCNC(=O)CCc1nnc2n(Cc3ccccc3Cl)c(=O)c3ccccc3n12,-5.86%,-1.02%,-14.7%,2.62%,
CCOC(=O)CC1(NC(=O)N2CCn3cccc3C2Cc2ccccc2)CCCCC1 (stereo not drawn),2.42%,,-6.48%,-4.39%,inactive
COc1ccc(N2C(=O)c3ccc(-c4ccco4)n3CC2(C)C(=O)NCc2ccccc2)cc1OC (stereo not drawn),-7.65%,-2.41%,-17.5%,-3.81%,
CN1CCC(N2CC[C@H](c3nc4ccccc4[nH]3)C2)CC1,-6.53%,-8.47% [at 114 µM],-26.5%,-6.23%,
Cc1cccc(N2CCN(C(=O)c3ccc4c(=O)[nH]c5c(C(=O)NC(C)C)sc(=S)n5c4c3)CC2)c1C,-37.2%,0.0257%,-76.7%,-28.7%,
COc1ccc(CN2C[C@@H](CO)[C@H](c3ccncc3)C2)c(OC)c1,7.35%,7.27%,-21.3%,8.2%,
OCC1(Cc2ccccc2)CCCN(Cc2cn[nH]c2-c2ccc(F)cc2)C1 (stereo not drawn),5.88%,4.38%,0.855%,5.69%,
CCCCCNC(=O)c1sc(=S)n2c1[nH]c(=O)c1ccc(C(=O)OC)cc12,-39.2%,,-59.4%,-27%,30.4 µM (active)
O=S(=O)(c1ccc(Br)cc1)c1nnn2c1nc(NCCc1c[nH]c3ccccc13)c1ccccc12,-1.9%,-2.1%,-1.21%,-6.06%,
C[C@H]1CN(C(=O)c2nn(C)c3ccccc23)C[C@@H]1c1nc(-c2cccnc2)no1,15.6%,7.54%,-94%,7.38%,
Cc1ccc(N(C)S(=O)(=O)c2ccc3c(c2)n(C)c(=O)n3C)cc1,-6.35%,,-47%,-7.47%,0.192 µM (active)
COC(=O)c1cc2n(n1)CC(C)(C(=O)NC1CCC(C)CC1)N(Cc1ccc(OC)cc1OC)C2=O (stereo not drawn),-11.6%,-7.55%,-66.9%,-13.3%,
CC1CC(C)CN(S(=O)(=O)c2ccc3c(c2)oc(=O)n3CC(=O)Nc2ccc(F)cc2)C1 (stereo not drawn),4.26%,0%,-4.58%,-42.5%,
COc1ccc(CCNC(=O)c2ccc3c(=O)[nH]c4c(C(=O)NCC5CCCO5)sc(=S)n4c3c2)cc1OC (stereo not drawn),-41.4%,,-23.3%,-16.5%,27.1 µM (active)
Cc1noc2c(NC3CCN(C)CC3)cc(-c3cccs3)nc12,7.59%,13.7% [at 85.7 µM],0.3%,-6.76%,

Compound,activity [1],"activity change, negative = inhibition [2]",activity [3],activity [4],Potency [2]
CCN(CC)CCNC(=O)CCc1nnc2n(Cc3ccc(Cl)cc3)c(=O)c3ccccc3n12,2.48%,0%,-12.4%,0%,
Cn1nccc1-c1cc2c(cn1)CN(Cc1ccncc1)CCN2,1.75%,1.99% [at 85.7 µM],-4.82%,0.453%,
COCCNc1cc(-c2noc([C@@H]3CCCN3CC(C)C)n2)ccn1,3.05%,1.02% [at 85.7 µM],-4.35%,2.32%,
COc1cccc(-c2cccc(C(=O)N3C[C@H](CO)C[C@H](CN(C)C)C3)c2)c1,7.14%,2.08%,0.542%,4.94%,
COCCn1ccc2c(C3=CCOCC3)nc(-c3cccc4[nH]ccc34)cc21,-2.42%,-9.46% [at 85.7 µM],-12.7%,-36.9%,
COc1ccc2[nH]c(CNc3cc(C4CC(N)C4)nc(C)n3)cc2c1 (stereo not drawn),-1.03%,1.53%,-9.73%,3.97%,
O=C(CCC[C@@H]1[C@H]2CCCN3CCC[C@@H](CN1Cc1ccccc1)[C@@H]23)Nc1cccnc1,-3.16%,-5.99%,-11.8%,-2.62%,
CC(=O)Nc1cc(-c2cc(C(=O)NCc3cccnc3)c3c(c2)N(C)CCO3)ccn1,-17.6%,-8.39% [at 85.7 µM],-4.98%,-28.5%,
Cn1ccc(Nc2cc3c(cn2)CN(CCc2ccccc2)CCN3)n1,-0.459%,-0.578% [at 85.7 µM],-5.86%,-38.8%,
CCOC(=O)C1CCCN(S(=O)(=O)c2ccc3[nH]c(=O)[nH]c3c2)C1 (stereo not drawn),2.57%,0%,-6.43%,-50.4%,
COc1ccc(CNc2cc3c(cn2)CN(Cc2ccccc2)CCN3)cc1OC,2.46%,0.935% [at 85.7 µM],-32.8%,1.92%,
COc1ccc(NC(=O)C(C)(C)Oc2nn(CC3CC3)c3ccc(CN4CCCC4)cc23)cc1,8.52%,9.81%,5.5%,9.18%,
O=C(Nc1ccccc1)c1cnc2c(c1)N(C(=O)Cc1ccc(O)cc1)CCC2,-2.13%,-4.86% [at 85.7 µM],-4.08%,-3.63%,
CCOc1c(CN(C)C(=O)Cn2cccc(OC)c2=O)cccc1OC,0.499%,-5.47%,-3.91%,0.0949%,
c1ccc(CN2CCc3c(sc4ncnc(N5CCOCC5)c34)C2)cc1,-7.7%,-10.8%,-44.8%,-7.28%,
CN(CCCNC(=O)CCCc1nnc2n3nc(-c4ccccc4)nc3c3ccccc3n12)Cc1ccccc1,2.29%,0%,-6.15%,3.41%,
O=C(CCc1ccccc1)N1CCNc2cnc(Nc3cccnc3)nc2C1,-28.2%,-16.6% [at 85.7 µM],-21.6%,-41.2%,
CC(C)Cn1c(=O)c2ccccc2n2c(CCC(=O)N3CCN(c4ccc(F)cc4)CC3)nnc12,-4.42%,2.04%,-55.7%,-6.74%,
CC1CCCC(NC(=O)C2(C)Cn3c(cc4occc43)C(=O)N2Cc2ccco2)C1C (stereo not drawn),-10.3%,-6.55%,-20.3%,-11.1%,
